# Results reported in PubChem BioAssay.
# Several values for one entry are separate records, joined by “and”; a condition that tells them apart may be missing. Equal values may be shown once. A number with no mark means an inactive call. Some of the results follow. Activity calls are given as the source filed them. Unless noted, no stated cut-off is given here; in the data, active means inhibition above about 33%; inactive means the rest.
# Columns and labels:
# [1] = target: Nuclear receptor coactivator 3 (Homo sapiens) (UniProt Q9Y6Q9); experiment: SRC3 coactivator transcriptional activity inhibitors, confirmation, cell-based, luminescence, quadruplicate (AID 588792;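 active means mean inhibition over 43.08%, the solvent-only control mean plus 3 SD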;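 further: 0% = DMSO treated cells and 100% = gossypol at 36 µM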); conditions: HEK293 GAL4-SRC3 luciferase reporter, at 3.6 µM, hits give high values
# Nuclear receptor coactivator 3 (Homo sapiens), sequence (Q9Y6Q9 whole entry, looked up, the tested form may be a part): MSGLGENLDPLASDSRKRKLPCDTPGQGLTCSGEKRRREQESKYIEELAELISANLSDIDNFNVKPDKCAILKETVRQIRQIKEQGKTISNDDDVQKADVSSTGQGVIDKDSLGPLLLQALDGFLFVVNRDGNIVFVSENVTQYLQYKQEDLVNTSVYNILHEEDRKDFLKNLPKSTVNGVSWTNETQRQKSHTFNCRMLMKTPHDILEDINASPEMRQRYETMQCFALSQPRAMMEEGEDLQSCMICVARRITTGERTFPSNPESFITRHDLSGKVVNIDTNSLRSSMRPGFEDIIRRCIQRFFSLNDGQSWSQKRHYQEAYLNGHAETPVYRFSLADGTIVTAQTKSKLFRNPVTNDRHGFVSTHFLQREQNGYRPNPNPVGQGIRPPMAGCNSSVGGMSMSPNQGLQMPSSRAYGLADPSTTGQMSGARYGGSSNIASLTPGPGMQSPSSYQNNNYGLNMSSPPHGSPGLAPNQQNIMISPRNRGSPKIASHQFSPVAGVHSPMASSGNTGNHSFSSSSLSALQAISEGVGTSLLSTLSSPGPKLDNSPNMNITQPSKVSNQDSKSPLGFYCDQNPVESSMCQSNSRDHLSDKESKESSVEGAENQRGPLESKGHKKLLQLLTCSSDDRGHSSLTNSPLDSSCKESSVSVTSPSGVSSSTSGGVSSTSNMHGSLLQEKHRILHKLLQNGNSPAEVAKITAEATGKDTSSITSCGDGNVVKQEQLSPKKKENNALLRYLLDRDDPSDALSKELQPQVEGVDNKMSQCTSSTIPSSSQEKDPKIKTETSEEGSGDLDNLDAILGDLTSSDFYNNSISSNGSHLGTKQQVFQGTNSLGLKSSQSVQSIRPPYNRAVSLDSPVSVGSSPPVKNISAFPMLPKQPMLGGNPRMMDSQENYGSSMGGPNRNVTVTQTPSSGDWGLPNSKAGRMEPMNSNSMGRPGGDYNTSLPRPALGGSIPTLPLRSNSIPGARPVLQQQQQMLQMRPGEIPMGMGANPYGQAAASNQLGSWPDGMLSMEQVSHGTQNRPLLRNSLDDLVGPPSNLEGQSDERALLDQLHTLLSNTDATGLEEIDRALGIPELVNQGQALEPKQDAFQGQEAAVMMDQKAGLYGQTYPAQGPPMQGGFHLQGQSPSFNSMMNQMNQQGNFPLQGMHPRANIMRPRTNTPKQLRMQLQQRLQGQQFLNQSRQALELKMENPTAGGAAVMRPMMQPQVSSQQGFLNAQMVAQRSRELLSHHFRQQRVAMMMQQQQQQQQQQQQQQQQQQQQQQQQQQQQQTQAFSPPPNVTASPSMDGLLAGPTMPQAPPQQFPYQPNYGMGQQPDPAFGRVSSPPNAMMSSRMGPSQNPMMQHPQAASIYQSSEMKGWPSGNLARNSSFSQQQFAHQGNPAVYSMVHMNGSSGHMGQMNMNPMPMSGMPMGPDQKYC
# [2] = test system: transactivating tegument protein VP16 (Human herpesvirus 1), Gal4-VP16 luciferase reporter; experiment: VP16 transactivation inhibitors, counter-screen for SRC3 inhibitor project, cell-based, luminescence, high throughput (AID 588794; in the data active means inhibition above about 30%); conditions: mammalian cells, VP16-driven luciferase reporter luminescence; at 3.6 µM; hits give high values
# [3] = target: Nuclear receptor coactivator 1 (Homo sapiens) (UniProt Q15788); experiment: SRC1 coactivator transcriptional activity inhibitors, confirmation, cell-based, luminescence, quadruplicate (AID 588820;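 active means mean inhibition above 46.68%, the untreated control wells mean plus 3 SD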;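 further: 0% = DMSO wells and 100% = gossypol 36 µM treated wells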); conditions: HEK293 GAL4-SRC1 luciferase reporter, at 3.6 µM, hits give high values
# Nuclear receptor coactivator 1 (Homo sapiens), sequence (Q15788 whole entry, looked up, the tested form may be a part): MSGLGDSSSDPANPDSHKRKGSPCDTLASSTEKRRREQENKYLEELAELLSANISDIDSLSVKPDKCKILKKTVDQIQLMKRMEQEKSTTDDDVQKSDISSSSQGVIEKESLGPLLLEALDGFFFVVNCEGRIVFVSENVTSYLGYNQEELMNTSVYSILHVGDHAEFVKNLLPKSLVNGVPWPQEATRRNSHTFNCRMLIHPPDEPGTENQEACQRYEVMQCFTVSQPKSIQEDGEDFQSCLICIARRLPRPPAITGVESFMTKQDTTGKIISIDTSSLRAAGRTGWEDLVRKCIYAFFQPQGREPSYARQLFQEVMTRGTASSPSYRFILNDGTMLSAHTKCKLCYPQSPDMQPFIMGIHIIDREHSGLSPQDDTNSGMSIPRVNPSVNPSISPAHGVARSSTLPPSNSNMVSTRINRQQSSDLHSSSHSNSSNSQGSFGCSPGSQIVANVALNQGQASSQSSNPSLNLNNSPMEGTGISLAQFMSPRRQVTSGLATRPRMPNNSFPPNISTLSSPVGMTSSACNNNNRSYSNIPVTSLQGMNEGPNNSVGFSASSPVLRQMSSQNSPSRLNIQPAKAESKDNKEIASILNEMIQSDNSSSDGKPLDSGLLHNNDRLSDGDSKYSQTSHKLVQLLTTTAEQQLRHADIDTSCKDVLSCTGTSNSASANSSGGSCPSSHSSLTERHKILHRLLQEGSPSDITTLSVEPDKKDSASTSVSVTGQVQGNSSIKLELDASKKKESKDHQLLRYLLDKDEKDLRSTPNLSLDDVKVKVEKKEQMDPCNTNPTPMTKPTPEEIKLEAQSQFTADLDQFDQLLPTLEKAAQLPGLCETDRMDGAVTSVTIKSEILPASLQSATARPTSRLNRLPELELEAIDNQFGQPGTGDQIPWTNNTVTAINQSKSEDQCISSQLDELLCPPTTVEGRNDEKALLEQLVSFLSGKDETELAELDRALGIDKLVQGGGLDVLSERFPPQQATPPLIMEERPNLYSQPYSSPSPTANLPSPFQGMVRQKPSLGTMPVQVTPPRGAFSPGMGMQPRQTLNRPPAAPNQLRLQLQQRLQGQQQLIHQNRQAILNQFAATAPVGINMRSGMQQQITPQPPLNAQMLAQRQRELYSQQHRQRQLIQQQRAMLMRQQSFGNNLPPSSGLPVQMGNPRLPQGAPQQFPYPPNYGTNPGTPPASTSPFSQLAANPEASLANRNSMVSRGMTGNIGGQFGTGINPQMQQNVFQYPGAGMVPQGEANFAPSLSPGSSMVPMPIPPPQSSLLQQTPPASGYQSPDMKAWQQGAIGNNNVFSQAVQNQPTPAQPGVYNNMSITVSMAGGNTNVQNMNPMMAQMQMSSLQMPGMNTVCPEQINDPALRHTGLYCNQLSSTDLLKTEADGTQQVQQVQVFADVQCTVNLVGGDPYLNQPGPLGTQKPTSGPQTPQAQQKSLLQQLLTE
# [4] = VP16 transactivation inhibitors, counter-screen for SRC1 inhibitor project, cell-based, luminescence, high throughput (AID 588824; in the data active means inhibition above about 25%); conditions: cell-based VP16 transactivation luciferase luminescence; at 3.6 µM; hits give high values
# [5] = StAR promoter reporter inhibitors, counter-screen for LRH-1 inverse agonist project, cell-based, luminescence, high throughput (AID 651611; in the data active means inhibition above about 28%); conditions: StAR promoter luciferase reporter counterscreen, at 3.6 µM, hits give high values
# [6] = target: Nuclear receptor subfamily 5 group A member 2 (Homo sapiens) (UniProt O00482); experiment: LRH-1 (NR5A2) inverse agonists, retest, confirmation, cell-based, luminescence (AID 651613; in the data active means inhibition above about 42%;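 further: HEK293T cells co-transfected with LRH-1 and StAR promoter luciferase reporter; 0% = vehicle wells and 100% = parental cells lacking receptor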); conditions: cell-based LRH-1 luciferase reporter, inverse agonism; at 3.6 µM; hits give high values
# Nuclear receptor subfamily 5 group A member 2 (Homo sapiens), sequence (O00482 whole entry, looked up): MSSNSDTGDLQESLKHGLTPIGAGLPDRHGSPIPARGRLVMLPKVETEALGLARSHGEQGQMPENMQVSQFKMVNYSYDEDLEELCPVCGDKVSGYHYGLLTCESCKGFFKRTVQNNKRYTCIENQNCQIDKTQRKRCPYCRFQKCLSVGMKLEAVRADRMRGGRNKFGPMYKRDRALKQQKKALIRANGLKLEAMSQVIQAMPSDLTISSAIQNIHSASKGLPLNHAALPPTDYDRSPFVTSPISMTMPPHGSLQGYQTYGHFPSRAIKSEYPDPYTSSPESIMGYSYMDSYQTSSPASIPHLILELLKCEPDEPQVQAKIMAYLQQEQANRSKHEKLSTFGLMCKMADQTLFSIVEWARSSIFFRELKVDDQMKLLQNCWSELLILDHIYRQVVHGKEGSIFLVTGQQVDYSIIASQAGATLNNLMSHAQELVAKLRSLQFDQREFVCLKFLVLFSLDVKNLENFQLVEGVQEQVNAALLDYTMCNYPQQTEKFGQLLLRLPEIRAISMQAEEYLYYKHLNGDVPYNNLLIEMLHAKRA
# [7] = target: Steroidogenic factor 1 (Homo sapiens) (UniProt Q13285); experiment: SF1 (NR5A1) inverse agonists, counter-screen for LRH-1 inverse agonist project, cell-based, luminescence, high throughput (AID 651614; in the data active means inhibition above about 44%;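 further: cells cotransfected with StAR promoter reporter and SF1 expression vector; 0% = vehicle on cells with receptor and 100% = vehicle on cells lacking receptor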); conditions: cell-based SF1 luciferase reporter, at 3.6 µM, hits give high values
# Steroidogenic factor 1 (Homo sapiens), sequence (Q13285 whole entry, looked up, the tested form may be a part): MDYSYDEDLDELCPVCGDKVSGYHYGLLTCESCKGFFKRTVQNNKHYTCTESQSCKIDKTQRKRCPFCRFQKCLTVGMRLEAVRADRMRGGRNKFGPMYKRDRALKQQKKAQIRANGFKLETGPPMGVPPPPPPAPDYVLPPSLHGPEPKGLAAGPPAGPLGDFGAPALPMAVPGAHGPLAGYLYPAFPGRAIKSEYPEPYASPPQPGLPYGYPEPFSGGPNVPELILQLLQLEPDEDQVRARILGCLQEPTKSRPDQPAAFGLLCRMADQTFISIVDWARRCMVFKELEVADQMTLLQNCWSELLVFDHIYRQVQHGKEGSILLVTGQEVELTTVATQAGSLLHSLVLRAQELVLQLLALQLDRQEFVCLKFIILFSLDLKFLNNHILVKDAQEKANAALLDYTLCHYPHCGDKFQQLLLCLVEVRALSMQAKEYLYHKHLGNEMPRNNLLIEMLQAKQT
# [8] = VP16 transactivation reporter inhibitors, counter-screen for LRH-1 inverse agonist project, cell-based, luminescence, high throughput (AID 651615); conditions: Gal4-VP16 luciferase reporter cells, at 3.6 µM, hits give high values
# [9] = growth loss of phage-infected RecBCD+ E. coli, confirmation, RecBCD inhibitor project, absorbance, E. coli V66, T4 gene 2 phage (AID 651982;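 active means mean inhibition over triplicates exceeding the hit threshold derived in the original primary screen, cut at about 11% in these data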); conditions: E. coli V66 + T4 2- phage, growth OD; at 11.9 µM; hits give high values
# [10] = E. coli viability inhibition, counter-screen for RecBCD inhibitor project, absorbance, high throughput (AID 651983; in the data active means inhibition above about 20%;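 further: E. coli strain V66 grown with compound alone and no phage infection; 0% = bacteria with DMSO vehicle only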); conditions: absorbance (OD) growth, at 11.9 µM, hits give high values
# [11] = growth loss of phage-infected AddAB-carrying E. coli, confirmation, counter-screen for RecBCD inhibitor project, absorbance, E. coli V3065, T4 phage (AID 651984;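 active means mean inhibition above the solvent-only control wells' mean plus 3 SD, cut at about 22% in these data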;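 further: higher means less bacterial growth from phage killing when AddAB is blocked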); conditions: E. coli expressing H. pylori AddAB + T4 phage, OD growth; at 11.9 µM; hits give high values; gene 2 mutant T4, recBCD-deleted host
SMILES,inhibition [1],inhibition [2],inhibition [3],inhibition [4],inhibition [5],inhibition [6],inhibition [7],inhibition [8],inhibition [9],inhibition [10],inhibition [11]
COC(=O)c1c(NC(=O)c2cccc([N+](=O)[O-])c2)sc(C(N)=O)c1C,23.4%,55.9% (active),18.9%,47.2% (active),46.9% (active),84.6% (active),80.5% (active),69.2% (active),–,–,–
Cc1cc(/C=C2\SC(=S)N(C)C2=O)c(C)n1-c1ccc(O)cc1,73.9% (active),61.8% (active),49% (active),47.5% (active),40.3% (active),7.93%,48% (active),39.5% (active),–,–,–
Cn1nccc1C(=O)N/N=C/c1c(O)ccc2ccccc12,73.9% (active),74.6% (active),72% (active),71% (active),82.4% (active),101% (active),86.2% (active),71.1% (active),–,–,–
Cc1nc2cc(NCc3nc4ccccc4n3Cc3ccccc3)ccc2n1C,-99.3%,-51.2%,-116%,-72.9%,-136%,-185%,-209%,-111%,–,–,–
NC(=O)c1cccc(-c2cnc(N)c(C(=O)c3cccnc3)n2)c1,76.7% (active),49.5% (active),65.9% (active),48.5% (active),59.9% (active),72.6% (active),67.2% (active),72.7% (active),–,–,–
O=c1[nH]cnc2c1nnn2C1OC(CO)C(O)C1O (stereo not given),59% (active),15.3%,-5.97%,17%,69.7% (active),78.6% (active),71.1% (active),27.1%,–,–,–
CC(NNC(=S)N1CCN(c2ccccn2)CC1)c1nccc2ccccc12 (stereo not given),61.5% (active),54.2% (active),55.6% (active),59.5% (active),80.9% (active),97.1% (active),89.3% (active),61% (active),–,–,–
O=C1C(Nc2ccccc2)=C(N2CCCCC2)C(=O)c2ccccc21,19.4%,39.6% (active),44.4%,35.9% (active),-2.41%,22.5%,6.41%,12.1%,–,–,–
CC1=NN(c2nc3ccccc3[nH]2)C(=O)C1Cc1ccccc1 (stereo not given),53.5% (active),68% (active),48.1% (active),67.5% (active),70.3% (active),101% (active),88.7% (active),83.6% (active),–,–,–
CCC1(OC(=O)CN(C)C)C(=O)OCc2c1cc1n(c2=O)Cc2cc3c(N)cccc3nc2-1 (stereo not given),89.8% (active),65.3% (active),62.3% (active),54.6% (active),83.5% (active),103% (active),90.5% (active),68.1% (active),–,–,–
CCN(CC)c1ccc(/C=C/c2ccc3ccc(OC)cc3[n+]2CC)cc1,50.1% (active),74.8% (active),42.6%,74.5% (active),67.8% (active),96.4% (active),90.8% (active),84.1% (active),–,–,–
COc1ccc(OC)c(Cc2cnc3nc(N)nc(N)c3c2C)c1,67% (active),27.5%,59.9% (active),28.4% (active),80.7% (active),62.3% (active),52.5% (active),43.9% (active),79.8% (active),79.2% (active),85.3% (active)
C=CCn1c(C)cc(C(=O)CN2C(=O)c3ccccc3S2(=O)=O)c1C,89.7% (active),74.1% (active),77.3% (active),72.7% (active),89% (active),91.1% (active),90.7% (active),83.8% (active),–,–,–
O=C(c1ccccc1)c1c2c(cc3sc4ccccc4[n+]13)-c1cccc3cccc-2c13,49% (active),61.2% (active),29.4%,64.6% (active),47.8% (active),99.3% (active),75.1% (active),81.7% (active),–,–,–
Cc1ccc2ccc3cccnc3c2n1,-1.81%,18.9%,12%,24.6%,30.6% (active),50.2% (active),54.5% (active),37.3% (active),–,–,–
CN(C)c1ccc(C=c2c3ccccc3n3c2c2c([n+]3C)CCCC2)cc1,75.3% (active),81.7% (active),55.7% (active),81.8% (active),79% (active),110% (active),94.3% (active),94.7% (active),–,–,–
Cc1cccc(C(=O)Nc2sc3c(c2C(=O)O)CCCC3)c1,37.5%,59.1% (active),25.5%,58.2% (active),53.6% (active),85.8% (active),82.3% (active),68.9% (active),–,–,–

SMILES,inhibition [1],inhibition [2],inhibition [3],inhibition [4],inhibition [5],inhibition [6],inhibition [7],inhibition [8],inhibition [9],inhibition [10],inhibition [11]
COc1ccccc1NC(=S)NN=C(C)c1ccccn1,4.97%,65.2% (active),-16.5%,64% (active),81.8% (active),98.4% (active),85.8% (active),70.8% (active),–,–,–
CCN1/C(=C/c2ccc3cc(C)ccc3[n+]2CC)Sc2cc(C)c(C)cc21,38.9%,65.4% (active),18.8%,58.4% (active),55.6% (active),87.4% (active),83.1% (active),75.5% (active),–,–,–
CCCCCCCCCn1ccc(=N)cc1,68.9% (active),84.2% (active),58.6% (active),85.2% (active),72.7% (active),102% (active),91.3% (active),85.9% (active),–,–,–
CCCCCCCCCCn1c2c(c(=N)c3c1CCC3)CCC2,85.2% (active),89.5% (active),57.1% (active),89.7% (active),82.1% (active),108% (active),94.5% (active),95.2% (active),–,–,–
O=C(NC(Nc1nc2ccc([N+](=O)[O-])cc2s1)(C(F)(F)F)C(F)(F)F)c1ccccc1Cl,65.5% (active),86.2% (active),27.1%,86% (active),82.2% (active),103% (active),93.4% (active),89.8% (active),–,–,–
Cc1cc(-c2nnc(SCC(=O)Nc3ccccc3C(F)(F)F)o2)c(C)n1-c1ccccc1,33.3%,11.2%,-7.25%,-22.9%,28.2% (active),-50.2%,14.8%,-38.7%,–,–,–
COC(C(=O)C(O)C(C)O)C1Cc2cc3cc(OC4CC(OC5CC(O)C(O)C(C)O5)C(O)C(C)O4)c(C)c(O)c3c(O)c2C(=O)C1OC1CC(OC2CC(OC3CC(O)C(OC)C(C)O3)C(O)C(C)O2)C(O)C(C)O1 (stereo not given),93.6% (active),93.9% (active),78% (active),92.2% (active),93.6% (active),109% (active),97.2% (active),99.4% (active),–,–,–
COCCn1c(C)cc(C2=NNC(=Nc3ccccc3)SC2)c1C,-62.4%,-40.8%,-119%,-64%,-73.4%,-77.6%,-67.8%,-136%,–,–,–
O=C(NC(NC(=S)N1CCOCC1)C(Cl)(Cl)Cl)c1ccc(Cl)cc1 (stereo not given),30.4%,18.7%,23%,15%,47.4% (active),53.2% (active),50.2% (active),20.3%,–,–,–
Cc1ccc(S(=O)(=O)N(C)C)cc1NC(=O)c1cncc(Br)c1,22.1%,5.79%,8.59%,0.1%,44.1% (active),43% (active),47.6% (active),19.7%,–,–,–
COc1ccc(NC(=O)c2cc(-c3cc(Cl)ccc3OC)n[nH]2)cc1OC,27.4%,51.2% (active),19.2%,44% (active),38.9% (active),47.8% (active),61.2% (active),57.8% (active),–,–,–
Cc1ccc2nc(NC(=O)CSCC(=O)OCC(=O)c3ccccc3)sc2c1,46.5% (active),39% (active),7.46%,30.5% (active),19.2%,52.4% (active),39.6%,32.6% (active),–,–,–
CCN1/C(=C/C(C)=C/c2sc3ccccc3[n+]2CC)Sc2ccccc21,80.9% (active),84.2% (active),58.4% (active),81.6% (active),77% (active) and 81.8% (active),107% (active) and 106% (active),89.7% (active) and 93.3% (active),88.1% (active) and 89.4% (active),–,–,–
Cc1ccc(S(=O)(=O)Nc2ccccc2C(=O)Nc2nc(-c3ccc(F)cc3)cs2)cc1,20.7%,27.8%,20.1%,37% (active),42.1% (active),82.7% (active),80.3% (active),72.4% (active),–,–,–
COc1ccc(-c2noc(CCCC(=O)O)n2)cc1,44.7% (active),36.1% (active),30.7%,26% (active),39% (active),47.8% (active),40.1%,30.7%,–,–,–
CCN(CC)c1ccc(C(=C2C=CC(=[N+](CC)CC)C=C2)c2ccc(N(CC)CC)cc2)cc1,85.3% (active),89.9% (active),60.9% (active),84.3% (active),85.6% (active),110% (active),97.1% (active),97.1% (active),–,–,–
C[n+]1c(-c2ccccc2)cc2c(=Cc3ccccc3)c3ccccc3n21,39.3%,70.3% (active),27.9%,63.3% (active),54.9% (active),98.1% (active),87.2% (active),84.3% (active),–,–,–
